Experiment in all cases: PBM; 200 nM protein, PBS
Conditions in all cases: dsDNA, one strand shown

The target in one assay is T1, VENTX (Homo sapiens, UniProt O95231 78-163, R121Q).
T1 sequence: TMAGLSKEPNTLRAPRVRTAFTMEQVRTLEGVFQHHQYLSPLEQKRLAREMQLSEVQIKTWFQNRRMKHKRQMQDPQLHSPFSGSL

Assay [1] concerns the target HOXA4 (Homo sapiens, UniProt Q00056 201-287, W262R).
Assay [2] has as its target ALX4 (Homo sapiens, UniProt Q9H161 200-286).
For assay [3], the target named is PRRX1 (Homo sapiens, UniProt P54821 80-166, F113S).
PRRX1 (Homo sapiens, UniProt P54821 80-166, F113S), sequence (P54821 80-166 F113S): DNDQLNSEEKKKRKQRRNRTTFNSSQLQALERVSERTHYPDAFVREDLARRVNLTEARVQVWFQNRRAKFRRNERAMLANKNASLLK
For assay [4], the target named is ALX4 (Homo sapiens, UniProt Q9H161 200-286, Q225E).
ALX4 (Homo sapiens, UniProt Q9H161 200-286, Q225E), sequence (Q9H161 200-286 Q225E): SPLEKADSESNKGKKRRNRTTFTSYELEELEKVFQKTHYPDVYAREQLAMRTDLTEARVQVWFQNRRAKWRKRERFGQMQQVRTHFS
The target in assay [5] is HOXA2 (Homo sapiens, UniProt O43364 129-215, R185T).
HOXA2 (Homo sapiens, UniProt O43364 129-215, R185T), sequence (O43364 129-215 R185T): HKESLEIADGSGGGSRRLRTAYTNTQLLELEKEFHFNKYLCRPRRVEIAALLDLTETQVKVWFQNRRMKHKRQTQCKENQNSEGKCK
The target of assay [6] is MSX2 (Homo sapiens, UniProt P35548 130-214, R199I).
MSX2 (Homo sapiens, UniProt P35548 130-214, R199I), sequence (P35548 130-214 R199I): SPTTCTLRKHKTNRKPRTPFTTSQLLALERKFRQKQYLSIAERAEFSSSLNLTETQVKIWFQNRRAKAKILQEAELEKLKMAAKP
The target of assay [7] is HOXA2 (Homo sapiens, UniProt O43364 129-215, R185K).
HOXA2 (Homo sapiens, UniProt O43364 129-215, R185K), sequence (O43364 129-215 R185K): as the sequence (O43364 129-215 R185T) above, with T57K counted along it
Assay [8] has as its target HOXA4 (Homo sapiens, UniProt Q00056 201-287).
Assay [9] deals with MSX2 (Homo sapiens, UniProt P35548 130-214).
MSX2 (Homo sapiens, UniProt P35548 130-214), sequence (P35548 130-214): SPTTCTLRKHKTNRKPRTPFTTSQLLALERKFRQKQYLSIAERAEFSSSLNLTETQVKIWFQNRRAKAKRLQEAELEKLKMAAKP
For assay [10], the target named is MSX2 (Homo sapiens, UniProt P35548 130-214, F161Y).
MSX2 (Homo sapiens, UniProt P35548 130-214, F161Y), sequence (P35548 130-214 F161Y): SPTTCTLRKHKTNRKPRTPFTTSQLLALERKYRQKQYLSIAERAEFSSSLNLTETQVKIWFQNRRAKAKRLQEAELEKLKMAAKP
Assay [11] addresses VAX1 (Homo sapiens, UniProt Q5SQQ9 86-172, T142I).
Another assay has as its target ALX1 (Homo sapiens, UniProt Q15699 118-204).
Assay [12] concerns the target HOXA4 (Homo sapiens, UniProt Q00056 201-287, W262F).
The target in assay [13] is PRRX1 (Homo sapiens, UniProt P54821 80-166).
PRRX1 (Homo sapiens, UniProt P54821 80-166), sequence (P54821 80-166): as the sequence (P54821 80-166 F113S) above, with S34F counted along it
The target in assay [14] is VAX1 (Homo sapiens, UniProt Q5SQQ9 86-172, K157R).
VAX1 (Homo sapiens, UniProt Q5SQQ9 86-172, K157R), sequence (Q5SQQ9 86-172 K157R): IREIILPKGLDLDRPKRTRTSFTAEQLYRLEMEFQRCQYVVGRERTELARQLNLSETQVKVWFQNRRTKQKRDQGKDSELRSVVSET
Assay [15] addresses HOXA7 (Homo sapiens, UniProt P31268 116-202).
Assay [16] addresses HOXB6 (Homo sapiens, UniProt P17509 132-218, K202E).
Assay [17] deals with HOXA7 (Homo sapiens, UniProt P31268 116-202, W177C).
HOXA7 (Homo sapiens, UniProt P31268 116-202, W177C), sequence (P31268 116-202 W177C): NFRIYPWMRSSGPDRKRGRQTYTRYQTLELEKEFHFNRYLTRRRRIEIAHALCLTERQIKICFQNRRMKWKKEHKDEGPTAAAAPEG
Assay [18] addresses HOXB6 (Homo sapiens, UniProt P17509 132-218).

The values that follow come from paper PMC11006913.

HOXA7 (Homo sapiens, UniProt P31268 116-202), sequence (P31268 116-202): as the sequence (P31268 116-202 W177C) above, with C62W counted along it
ALX1, sequence (Q15699 118-204): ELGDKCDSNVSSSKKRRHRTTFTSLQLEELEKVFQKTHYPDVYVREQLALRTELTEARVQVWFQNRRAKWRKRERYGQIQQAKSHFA
HOXB6 (Homo sapiens, UniProt P17509 132-218), sequence (P17509 132-218): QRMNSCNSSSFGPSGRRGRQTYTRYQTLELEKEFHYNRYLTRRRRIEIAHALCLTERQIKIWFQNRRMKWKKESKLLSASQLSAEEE
HOXB6 (Homo sapiens, UniProt P17509 132-218, K202E), sequence (P17509 132-218 K202E): as the sequence (P17509 132-218) above, with K71E counted along it
HOXA4 (Homo sapiens, UniProt Q00056 201-287), sequence (Q00056 201-287): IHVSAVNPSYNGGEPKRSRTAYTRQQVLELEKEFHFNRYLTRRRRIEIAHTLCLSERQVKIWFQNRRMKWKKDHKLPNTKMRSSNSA
HOXA4 (Homo sapiens, UniProt Q00056 201-287, W262R), sequence (Q00056 201-287 W262R): as the sequence (Q00056 201-287) above, with W62R counted along it
HOXA4 (Homo sapiens, UniProt Q00056 201-287, W262F), sequence (Q00056 201-287 W262F): as the sequence (Q00056 201-287) above, with W62F counted along it
ALX4 (Homo sapiens, UniProt Q9H161 200-286), sequence (Q9H161 200-286): as the sequence (Q9H161 200-286 Q225E) above, with E26Q counted along it
VAX1 (Homo sapiens, UniProt Q5SQQ9 86-172, T142I), sequence (Q5SQQ9 86-172 T142I): as the sequence (Q5SQQ9 86-172 K157R) above, with T57I, R72K counted along it

Regarding CTAATTGA, the binding signal with VENTX was 12.1 upbm affinity estimate (log intensity, higher = more binding, comparable within an allelic series); in the assay with HOXA4 [1], 10.5 upbm affinity estimate (log intensity, higher = more binding, comparable within an allelic series); with ALX4 [2], 14.1 upbm affinity estimate (log intensity, higher = more binding, comparable within an allelic series); in the assay with PRRX1 [3], 11.1 upbm affinity estimate (log intensity, higher = more binding, comparable within an allelic series); in the assay with ALX4 [4] it was 13.5 upbm affinity estimate (log intensity, higher = more binding, comparable within an allelic series); with HOXA2 [5] it was 13.3 upbm affinity estimate (log intensity, higher = more binding, comparable within an allelic series). The binding signal was 12.8 upbm affinity estimate (log intensity, higher = more binding, comparable within an allelic series) with MSX2 [6]; 13.4 upbm affinity estimate (log intensity, higher = more binding, comparable within an allelic series) with HOXA2 [7]; 13.9 upbm affinity estimate (log intensity, higher = more binding, comparable within an allelic series) with HOXA4 [8]; 13.9 upbm affinity estimate (log intensity, higher = more binding, comparable within an allelic series) in the assay with MSX2 [9]; 13.5 upbm affinity estimate (log intensity, higher = more binding, comparable within an allelic series) in the assay with MSX2 [10]; 13.2 upbm affinity estimate (log intensity, higher = more binding, comparable within an allelic series) with VAX1 [11]. Also, the binding signal is 12.8 upbm affinity estimate (log intensity, higher = more binding, comparable within an allelic series) in the assay with ALX1; 11.4 upbm affinity estimate (log intensity, higher = more binding, comparable within an allelic series) in the assay with HOXA4 [12]; 13.5 upbm affinity estimate (log intensity, higher = more binding, comparable within an allelic series) with PRRX1 [13]; 13.4 upbm affinity estimate (log intensity, higher = more binding, comparable within an allelic series) with VAX1 [14].
ATAATTGA: the binding signal was 10.6 upbm affinity estimate (log intensity, higher = more binding, comparable within an allelic series) in the assay with HOXA4 [1]; 11.2 upbm affinity estimate (log intensity, higher = more binding, comparable within an allelic series) in the assay with HOXA7 [15]; 14 upbm affinity estimate (log intensity, higher = more binding, comparable within an allelic series) with ALX4 [2]; 11.5 upbm affinity estimate (log intensity, higher = more binding, comparable within an allelic series) with PRRX1 [3]; 10 upbm affinity estimate (log intensity, higher = more binding, comparable within an allelic series) with HOXB6 [16]; 13.3 upbm affinity estimate (log intensity, higher = more binding, comparable within an allelic series) in the assay with ALX4 [4]. For the same sequence, the binding signal in the assay with MSX2 [6] is 12.8 upbm affinity estimate (log intensity, higher = more binding, comparable within an allelic series); with HOXA4 [8] it was 13.7 upbm affinity estimate (log intensity, higher = more binding, comparable within an allelic series); in the assay with MSX2 [9], 13.8 upbm affinity estimate (log intensity, higher = more binding, comparable within an allelic series); with MSX2 [10], 13.5 upbm affinity estimate (log intensity, higher = more binding, comparable within an allelic series); with HOXA7 [17], 8.94 upbm affinity estimate (log intensity, higher = more binding, comparable within an allelic series); in the assay with ALX1, 12.3 upbm affinity estimate (log intensity, higher = more binding, comparable within an allelic series). The binding signal is 11.3 upbm affinity estimate (log intensity, higher = more binding, comparable within an allelic series) with HOXA4 [12]; 13.5 upbm affinity estimate (log intensity, higher = more binding, comparable within an allelic series) in the assay with PRRX1 [13]; 11.7 upbm affinity estimate (log intensity, higher = more binding, comparable within an allelic series) in the assay with HOXB6 [18].
With AATTAATC, the binding signal with VENTX was 11.8 upbm affinity estimate (log intensity, higher = more binding, comparable within an allelic series); with HOXA4 [1] it was 10.6 upbm affinity estimate (log intensity, higher = more binding, comparable within an allelic series); with HOXA7 [15], 11.3 upbm affinity estimate (log intensity, higher = more binding, comparable within an allelic series); with ALX4 [2] it was 13.9 upbm affinity estimate (log intensity, higher = more binding, comparable within an allelic series); in the assay with PRRX1 [3], 11.3 upbm affinity estimate (log intensity, higher = more binding, comparable within an allelic series); with HOXB6 [16], 10 upbm affinity estimate (log intensity, higher = more binding, comparable within an allelic series). The binding signal was 13.2 upbm affinity estimate (log intensity, higher = more binding, comparable within an allelic series) in the assay with ALX4 [4]; 12.6 upbm affinity estimate (log intensity, higher = more binding, comparable within an allelic series) in the assay with HOXA2 [5]; 12.3 upbm affinity estimate (log intensity, higher = more binding, comparable within an allelic series) with MSX2 [6]; 13.9 upbm affinity estimate (log intensity, higher = more binding, comparable within an allelic series) with HOXA4 [8]; 13.3 upbm affinity estimate (log intensity, higher = more binding, comparable within an allelic series) with MSX2 [9]; 13 upbm affinity estimate (log intensity, higher = more binding, comparable within an allelic series) with MSX2 [10]. In addition, the binding signal with HOXA7 [17] is 8.73 upbm affinity estimate (log intensity, higher = more binding, comparable within an allelic series); in the assay with ALX1, 12.3 upbm affinity estimate (log intensity, higher = more binding, comparable within an allelic series); with HOXA4 [12] it was 11.3 upbm affinity estimate (log intensity, higher = more binding, comparable within an allelic series); with PRRX1 [13], 13.3 upbm affinity estimate (log intensity, higher = more binding, comparable within an allelic series); with HOXB6 [18] it was 11.6 upbm affinity estimate (log intensity, higher = more binding, comparable within an allelic series).
Take AACAATTA: the binding signal with VENTX was 11.7 upbm affinity estimate (log intensity, higher = more binding, comparable within an allelic series); with HOXA4 [1] it was 10.6 upbm affinity estimate (log intensity, higher = more binding, comparable within an allelic series); with HOXA7 [15] it was 11.2 upbm affinity estimate (log intensity, higher = more binding, comparable within an allelic series); with ALX4 [2], 13.6 upbm affinity estimate (log intensity, higher = more binding, comparable within an allelic series); with PRRX1 [3], 11.1 upbm affinity estimate (log intensity, higher = more binding, comparable within an allelic series); in the assay with HOXB6 [16], 10 upbm affinity estimate (log intensity, higher = more binding, comparable within an allelic series). Besides, the binding signal in the assay with ALX4 [4] was 12.8 upbm affinity estimate (log intensity, higher = more binding, comparable within an allelic series); with MSX2 [6], 12.8 upbm affinity estimate (log intensity, higher = more binding, comparable within an allelic series); with HOXA4 [8], 13.6 upbm affinity estimate (log intensity, higher = more binding, comparable within an allelic series); in the assay with MSX2 [9] it was 13.9 upbm affinity estimate (log intensity, higher = more binding, comparable within an allelic series); in the assay with MSX2 [10], 13.5 upbm affinity estimate (log intensity, higher = more binding, comparable within an allelic series); with HOXA7 [17] it was 8.96 upbm affinity estimate (log intensity, higher = more binding, comparable within an allelic series). Besides, the binding signal in the assay with HOXA4 [12] was 11.3 upbm affinity estimate (log intensity, higher = more binding, comparable within an allelic series).
In the case of CAATTAAG, the binding signal with VENTX is 12 upbm affinity estimate (log intensity, higher = more binding, comparable within an allelic series); with HOXA4 [1], 10.6 upbm affinity estimate (log intensity, higher = more binding, comparable within an allelic series); with HOXA7 [15] it was 11.5 upbm affinity estimate (log intensity, higher = more binding, comparable within an allelic series); in the assay with ALX4 [2] it was 13.9 upbm affinity estimate (log intensity, higher = more binding, comparable within an allelic series); with PRRX1 [3] it was 11.3 upbm affinity estimate (log intensity, higher = more binding, comparable within an allelic series); with HOXB6 [16], 9.95 upbm affinity estimate (log intensity, higher = more binding, comparable within an allelic series). The binding signal in the assay with ALX4 [4] is 13.4 upbm affinity estimate (log intensity, higher = more binding, comparable within an allelic series); with HOXA2 [5], 12.9 upbm affinity estimate (log intensity, higher = more binding, comparable within an allelic series); with MSX2 [6], 12.8 upbm affinity estimate (log intensity, higher = more binding, comparable within an allelic series); with HOXA2 [7], 13 upbm affinity estimate (log intensity, higher = more binding, comparable within an allelic series); with HOXA4 [8], 13.8 upbm affinity estimate (log intensity, higher = more binding, comparable within an allelic series); with MSX2 [9], 13.9 upbm affinity estimate (log intensity, higher = more binding, comparable within an allelic series). Moreover, the binding signal in the assay with MSX2 [10] was 13.4 upbm affinity estimate (log intensity, higher = more binding, comparable within an allelic series); with VAX1 [11], 12.8 upbm affinity estimate (log intensity, higher = more binding, comparable within an allelic series); with HOXA7 [17], 8.83 upbm affinity estimate (log intensity, higher = more binding, comparable within an allelic series); with ALX1 it was 12.3 upbm affinity estimate (log intensity, higher = more binding, comparable within an allelic series); in the assay with HOXA4 [12] it was 11.7 upbm affinity estimate (log intensity, higher = more binding, comparable within an allelic series); with PRRX1 [13] it was 13.3 upbm affinity estimate (log intensity, higher = more binding, comparable within an allelic series). Besides, the binding signal was 12.5 upbm affinity estimate (log intensity, higher = more binding, comparable within an allelic series) in the assay with VAX1 [14] and 11.8 upbm affinity estimate (log intensity, higher = more binding, comparable within an allelic series) in the assay with HOXB6 [18].
